Assay results published in the supplement of paper PMC11732987, “Enantioselective OTUD7B fragment discovery through chemoproteomics screening and high-throughput optimisation” (Communications Chemistry, 2025).

Columns and labels:
Experiment in all cases: log2 ratio of Biotin-Ahx-Ub-VS probe labelling (fragment/DMSO); higher = less target engagement (more negative = stronger competition), active = hit call of the paper (q ≤ 0.05, log2 ratio ≤ -1)
Settings in all cases: compound concentration: 200 uM; treatment time: 3 h
[1] = biological target: USP16 (UniProt Q9Y5T5)
Chain of USP16 (Q9Y5T5 whole entry, looked up, the tested form may be a part): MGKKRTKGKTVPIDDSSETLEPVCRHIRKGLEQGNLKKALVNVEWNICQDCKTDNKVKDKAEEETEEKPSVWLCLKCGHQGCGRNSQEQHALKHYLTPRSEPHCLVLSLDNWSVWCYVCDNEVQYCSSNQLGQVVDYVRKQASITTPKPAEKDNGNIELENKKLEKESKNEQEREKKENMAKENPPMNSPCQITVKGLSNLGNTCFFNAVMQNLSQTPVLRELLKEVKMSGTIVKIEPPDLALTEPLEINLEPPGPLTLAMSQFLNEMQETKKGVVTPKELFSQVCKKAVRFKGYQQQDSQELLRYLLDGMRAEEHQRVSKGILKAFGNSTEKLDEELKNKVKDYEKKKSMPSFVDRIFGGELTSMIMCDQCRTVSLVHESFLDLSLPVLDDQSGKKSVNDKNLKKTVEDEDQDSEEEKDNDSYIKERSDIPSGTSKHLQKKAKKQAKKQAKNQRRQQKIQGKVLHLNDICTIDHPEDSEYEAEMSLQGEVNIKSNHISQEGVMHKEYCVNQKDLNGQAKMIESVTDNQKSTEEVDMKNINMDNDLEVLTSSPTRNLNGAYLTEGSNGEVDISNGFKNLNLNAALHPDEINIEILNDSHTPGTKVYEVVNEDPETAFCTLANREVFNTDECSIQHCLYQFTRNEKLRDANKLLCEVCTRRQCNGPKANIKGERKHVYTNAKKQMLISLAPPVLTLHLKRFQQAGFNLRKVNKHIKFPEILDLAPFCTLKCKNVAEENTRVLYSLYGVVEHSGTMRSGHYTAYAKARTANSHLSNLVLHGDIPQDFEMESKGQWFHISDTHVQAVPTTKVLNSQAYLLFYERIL
How it was run: (§1)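 Global-median-normalised Spectronaut label-free quantities were compared by unpaired t-test, and values are average log2 ratios of fragment over vehicle. Only proteins with ≥2 unique peptides were used. HEK293T lysate (495 µg per sample) was treated in triplicate with fragment at 200 µM or vehicle for 3 h and then with Biotin-Ahx-Ub-VS at 0.5 µM final for 1 h. Labelled DUBs were then NeutrAvidin-enriched, digested with LysC and trypsin, and run by diaPASEF LC-MS/MS.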

[2] = biological target: T1, USP19 (UniProt O94966)
T1 sequence (whole entry): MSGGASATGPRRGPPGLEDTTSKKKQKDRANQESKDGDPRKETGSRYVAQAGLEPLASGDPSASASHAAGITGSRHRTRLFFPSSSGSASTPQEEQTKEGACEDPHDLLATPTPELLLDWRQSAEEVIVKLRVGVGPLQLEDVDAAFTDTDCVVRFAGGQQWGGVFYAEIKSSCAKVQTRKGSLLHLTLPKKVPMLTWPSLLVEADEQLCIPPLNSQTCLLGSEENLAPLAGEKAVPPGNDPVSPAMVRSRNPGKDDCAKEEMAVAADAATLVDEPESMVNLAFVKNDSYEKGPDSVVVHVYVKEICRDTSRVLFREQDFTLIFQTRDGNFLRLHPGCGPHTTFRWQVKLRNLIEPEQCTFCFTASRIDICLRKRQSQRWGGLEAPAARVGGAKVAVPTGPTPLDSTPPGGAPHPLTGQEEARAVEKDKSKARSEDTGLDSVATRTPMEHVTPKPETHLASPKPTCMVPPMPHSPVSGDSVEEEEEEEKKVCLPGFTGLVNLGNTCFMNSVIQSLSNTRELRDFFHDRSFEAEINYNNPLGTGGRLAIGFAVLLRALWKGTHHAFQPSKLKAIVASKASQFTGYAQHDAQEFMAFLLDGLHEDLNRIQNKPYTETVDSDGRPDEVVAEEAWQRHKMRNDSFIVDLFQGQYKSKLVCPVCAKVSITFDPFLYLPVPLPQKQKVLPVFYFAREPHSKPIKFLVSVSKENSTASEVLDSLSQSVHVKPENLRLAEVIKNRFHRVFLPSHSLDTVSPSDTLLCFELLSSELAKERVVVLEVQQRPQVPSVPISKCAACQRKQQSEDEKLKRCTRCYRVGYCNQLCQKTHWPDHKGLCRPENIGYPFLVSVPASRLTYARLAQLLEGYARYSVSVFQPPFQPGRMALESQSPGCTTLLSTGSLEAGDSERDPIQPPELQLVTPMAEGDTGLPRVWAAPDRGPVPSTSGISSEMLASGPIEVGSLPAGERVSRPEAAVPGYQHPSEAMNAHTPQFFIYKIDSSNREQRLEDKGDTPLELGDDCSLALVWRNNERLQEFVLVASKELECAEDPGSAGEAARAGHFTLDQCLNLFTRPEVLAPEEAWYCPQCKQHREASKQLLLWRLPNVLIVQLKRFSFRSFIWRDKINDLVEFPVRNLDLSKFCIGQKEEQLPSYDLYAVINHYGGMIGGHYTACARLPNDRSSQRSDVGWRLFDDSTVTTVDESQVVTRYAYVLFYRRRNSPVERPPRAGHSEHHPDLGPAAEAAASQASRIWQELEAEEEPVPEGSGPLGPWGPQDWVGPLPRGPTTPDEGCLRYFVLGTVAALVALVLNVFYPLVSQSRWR
How it was run: as §1

[3] = biological target: USP24 (UniProt Q9UPU5)
Chain of USP24 (Q9UPU5 whole entry): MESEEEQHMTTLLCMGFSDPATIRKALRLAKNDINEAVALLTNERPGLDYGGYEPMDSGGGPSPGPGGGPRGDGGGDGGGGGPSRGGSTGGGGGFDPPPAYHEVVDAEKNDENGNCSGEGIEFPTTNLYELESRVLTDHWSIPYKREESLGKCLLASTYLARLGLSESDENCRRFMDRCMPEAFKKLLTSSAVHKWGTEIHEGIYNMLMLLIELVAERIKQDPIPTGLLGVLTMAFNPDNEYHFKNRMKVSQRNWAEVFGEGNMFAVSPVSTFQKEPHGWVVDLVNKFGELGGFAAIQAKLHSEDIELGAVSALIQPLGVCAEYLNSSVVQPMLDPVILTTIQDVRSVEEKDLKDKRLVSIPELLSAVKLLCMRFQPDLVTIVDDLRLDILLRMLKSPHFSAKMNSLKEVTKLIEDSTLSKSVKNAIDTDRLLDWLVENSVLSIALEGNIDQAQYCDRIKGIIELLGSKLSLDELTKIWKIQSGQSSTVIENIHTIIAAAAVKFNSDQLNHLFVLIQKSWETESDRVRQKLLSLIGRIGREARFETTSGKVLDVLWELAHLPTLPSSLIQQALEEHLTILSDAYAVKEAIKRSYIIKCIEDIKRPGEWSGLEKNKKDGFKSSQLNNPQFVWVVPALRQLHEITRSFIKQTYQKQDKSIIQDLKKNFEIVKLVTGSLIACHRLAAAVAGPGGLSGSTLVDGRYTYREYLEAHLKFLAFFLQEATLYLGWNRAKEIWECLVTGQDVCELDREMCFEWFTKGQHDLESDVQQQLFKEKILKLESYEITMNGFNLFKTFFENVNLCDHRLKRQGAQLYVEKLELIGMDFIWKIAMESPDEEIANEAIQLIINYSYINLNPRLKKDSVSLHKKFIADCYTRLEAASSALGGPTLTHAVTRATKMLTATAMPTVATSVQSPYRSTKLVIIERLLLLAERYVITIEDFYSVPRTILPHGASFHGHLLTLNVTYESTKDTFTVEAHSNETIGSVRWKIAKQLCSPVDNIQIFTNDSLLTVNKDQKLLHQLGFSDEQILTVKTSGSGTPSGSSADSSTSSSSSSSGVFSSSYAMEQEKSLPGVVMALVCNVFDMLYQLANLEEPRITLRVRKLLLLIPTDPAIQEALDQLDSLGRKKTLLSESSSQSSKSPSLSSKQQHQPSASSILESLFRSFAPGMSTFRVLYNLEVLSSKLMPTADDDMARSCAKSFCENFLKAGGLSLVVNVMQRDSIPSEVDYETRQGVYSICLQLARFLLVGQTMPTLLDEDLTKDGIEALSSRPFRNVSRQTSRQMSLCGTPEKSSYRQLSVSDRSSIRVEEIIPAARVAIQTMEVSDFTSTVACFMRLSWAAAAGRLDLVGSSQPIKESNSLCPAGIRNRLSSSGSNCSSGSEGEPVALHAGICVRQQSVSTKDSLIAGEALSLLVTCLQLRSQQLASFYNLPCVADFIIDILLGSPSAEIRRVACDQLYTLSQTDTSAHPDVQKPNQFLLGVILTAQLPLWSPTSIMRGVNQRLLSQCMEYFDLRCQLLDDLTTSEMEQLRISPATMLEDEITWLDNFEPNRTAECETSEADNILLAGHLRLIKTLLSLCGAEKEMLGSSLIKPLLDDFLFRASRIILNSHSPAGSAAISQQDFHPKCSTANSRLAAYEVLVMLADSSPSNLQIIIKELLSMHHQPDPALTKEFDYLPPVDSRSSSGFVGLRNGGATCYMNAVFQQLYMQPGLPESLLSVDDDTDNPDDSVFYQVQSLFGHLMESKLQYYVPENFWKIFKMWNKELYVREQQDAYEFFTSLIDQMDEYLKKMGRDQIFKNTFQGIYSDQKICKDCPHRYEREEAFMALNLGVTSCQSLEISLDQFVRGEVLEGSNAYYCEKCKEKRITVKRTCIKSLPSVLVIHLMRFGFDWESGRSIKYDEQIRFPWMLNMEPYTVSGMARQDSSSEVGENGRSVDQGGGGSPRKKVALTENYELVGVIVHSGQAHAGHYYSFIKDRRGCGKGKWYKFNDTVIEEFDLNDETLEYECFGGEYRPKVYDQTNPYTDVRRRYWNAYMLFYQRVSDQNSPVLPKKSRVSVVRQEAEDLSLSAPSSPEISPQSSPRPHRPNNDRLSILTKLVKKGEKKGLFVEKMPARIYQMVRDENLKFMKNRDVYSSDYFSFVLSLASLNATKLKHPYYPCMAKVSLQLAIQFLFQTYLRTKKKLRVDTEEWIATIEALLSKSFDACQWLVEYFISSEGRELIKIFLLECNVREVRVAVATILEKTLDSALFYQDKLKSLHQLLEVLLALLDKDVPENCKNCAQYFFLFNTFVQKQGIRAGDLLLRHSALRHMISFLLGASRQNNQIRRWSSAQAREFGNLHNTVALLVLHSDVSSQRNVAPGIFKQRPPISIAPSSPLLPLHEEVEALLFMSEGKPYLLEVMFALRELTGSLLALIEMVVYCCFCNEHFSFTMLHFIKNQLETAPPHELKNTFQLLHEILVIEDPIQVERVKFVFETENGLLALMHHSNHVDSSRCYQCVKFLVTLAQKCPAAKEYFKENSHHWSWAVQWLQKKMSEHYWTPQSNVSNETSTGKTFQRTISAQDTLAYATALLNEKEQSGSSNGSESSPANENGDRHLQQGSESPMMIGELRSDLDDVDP
How it was run: as §1

[4] = biological target: T2, USP25 (UniProt Q9UHP3)
T2 sequence (whole entry): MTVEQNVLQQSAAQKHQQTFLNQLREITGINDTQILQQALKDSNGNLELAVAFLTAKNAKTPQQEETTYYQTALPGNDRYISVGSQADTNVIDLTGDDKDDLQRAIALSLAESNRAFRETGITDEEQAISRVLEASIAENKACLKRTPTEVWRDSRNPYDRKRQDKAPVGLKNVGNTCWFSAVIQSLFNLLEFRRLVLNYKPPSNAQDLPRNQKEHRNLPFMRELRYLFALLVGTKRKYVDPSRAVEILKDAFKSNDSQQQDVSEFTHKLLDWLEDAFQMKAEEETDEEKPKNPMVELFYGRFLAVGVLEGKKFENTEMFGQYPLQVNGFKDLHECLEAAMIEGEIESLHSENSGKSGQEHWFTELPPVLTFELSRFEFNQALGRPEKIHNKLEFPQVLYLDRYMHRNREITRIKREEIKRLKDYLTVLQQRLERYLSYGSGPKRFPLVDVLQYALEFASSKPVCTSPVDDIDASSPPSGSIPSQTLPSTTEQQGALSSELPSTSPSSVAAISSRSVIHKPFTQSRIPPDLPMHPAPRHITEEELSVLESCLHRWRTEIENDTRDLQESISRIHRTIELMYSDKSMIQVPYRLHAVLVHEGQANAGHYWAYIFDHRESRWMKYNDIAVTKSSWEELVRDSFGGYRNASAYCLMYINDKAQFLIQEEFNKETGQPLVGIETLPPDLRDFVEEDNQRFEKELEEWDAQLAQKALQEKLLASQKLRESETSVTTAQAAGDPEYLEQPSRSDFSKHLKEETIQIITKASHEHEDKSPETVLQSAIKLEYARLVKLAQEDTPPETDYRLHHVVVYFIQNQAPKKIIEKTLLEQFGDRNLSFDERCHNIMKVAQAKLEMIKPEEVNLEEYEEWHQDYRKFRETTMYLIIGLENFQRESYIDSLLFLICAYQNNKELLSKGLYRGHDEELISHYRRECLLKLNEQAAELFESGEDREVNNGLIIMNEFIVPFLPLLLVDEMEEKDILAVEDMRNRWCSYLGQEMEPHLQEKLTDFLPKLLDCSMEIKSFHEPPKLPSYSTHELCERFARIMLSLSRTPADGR
How it was run: as §1

[5] = biological target: T3, USP28 (UniProt Q96RU2)
T3 sequence (whole entry): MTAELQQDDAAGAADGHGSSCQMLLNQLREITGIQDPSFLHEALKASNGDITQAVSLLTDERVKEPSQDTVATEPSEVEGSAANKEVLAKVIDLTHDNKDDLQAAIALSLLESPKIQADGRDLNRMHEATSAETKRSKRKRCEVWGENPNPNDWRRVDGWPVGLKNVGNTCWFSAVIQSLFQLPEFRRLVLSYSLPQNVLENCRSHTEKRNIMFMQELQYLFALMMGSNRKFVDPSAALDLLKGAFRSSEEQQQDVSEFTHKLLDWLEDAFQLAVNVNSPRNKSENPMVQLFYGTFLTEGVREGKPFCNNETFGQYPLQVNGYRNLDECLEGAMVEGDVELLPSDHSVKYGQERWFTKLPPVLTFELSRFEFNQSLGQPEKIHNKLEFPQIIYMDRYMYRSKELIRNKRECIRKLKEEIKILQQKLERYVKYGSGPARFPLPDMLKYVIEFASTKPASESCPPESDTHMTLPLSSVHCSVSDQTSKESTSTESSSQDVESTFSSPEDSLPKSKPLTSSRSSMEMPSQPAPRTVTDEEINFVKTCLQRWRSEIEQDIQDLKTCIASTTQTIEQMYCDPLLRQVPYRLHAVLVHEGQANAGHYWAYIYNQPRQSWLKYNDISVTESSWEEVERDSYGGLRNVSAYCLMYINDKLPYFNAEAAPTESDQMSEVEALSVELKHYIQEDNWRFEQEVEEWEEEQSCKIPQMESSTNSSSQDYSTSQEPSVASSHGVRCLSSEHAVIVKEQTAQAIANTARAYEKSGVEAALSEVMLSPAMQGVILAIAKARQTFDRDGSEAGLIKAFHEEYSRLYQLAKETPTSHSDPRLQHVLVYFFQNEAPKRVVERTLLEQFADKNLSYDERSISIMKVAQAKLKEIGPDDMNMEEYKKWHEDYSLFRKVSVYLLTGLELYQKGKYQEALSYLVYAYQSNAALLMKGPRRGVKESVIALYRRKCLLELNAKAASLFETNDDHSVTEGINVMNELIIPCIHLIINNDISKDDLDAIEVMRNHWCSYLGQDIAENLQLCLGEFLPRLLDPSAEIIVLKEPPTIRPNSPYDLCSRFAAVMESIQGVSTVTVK
How it was run: as §1

Measured: log2 ratio of Biotin-Ahx-Ub-VS probe labelling

CCN(C(=O)CCl)C1CCCCC1
inactive: [1] 0.0695 | [2] 0.1 | [3] -0.333 | [4] 0.0335 | [5] -0.0965
